Results published in PubChem BioAssay AID2685 (National Center for Advancing Translational Sciences (NCATS), 2010).
About 2,100 (0.66%) of roughly 320,000 compounds were called active. Another 53% or so got no clear call; they are omitted. Calls come from the whole dose curve; as a rule, active = well fitted inhibition curve with a large enough effect in the signal ratio, with a control signal flat (not every such curve was filed as active); inconclusive = small, poorly fitted or top-dose-only effect, or effect the other way, or a change in a side signal; inactive = flat fitted curve, though single readings scatter; the % refers to the signal ratio. Shown is part of a subset that was picked to be rich in actives.

Assay: qHTS Assay for Lipid Storage Modulators in Drosophila S3 Cells;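 for cell number change: cells counted by Cell Tracker Red CMTPX staining in the red channel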; for lipid storage change, negative = inhibition: % is set by controls: 0 for no effect and ±100 for the full control effect
Details: BODIPY lipid droplet fluorescence, 18-24 h, cells fed with added oleic acid; cell number change: measured here: cell count max response; series mostly up to 46.1 µM; lipid storage change, negative = inhibition: at the top concentration
Summary of the method: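 Laser-scanning cytometry quantifies lipid droplet accumulation (500–530 nm total intensity; droplet/cell object ratio) in oleic acid-fed (400 uM added) Drosophila S3 cells treated with a concentration series. 20 uM Triacsin C defined 100% inhibition.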
Potency is the fitted concentration of half-maximal effect.

Compound	lipid storage change, negative = inhibition	cell number change	Potency	outcome
COc1cc(S(=O)(=O)N(C)C)ccc1F	-0.809% (inactive)	-10.1%		
CCOC(=O)c1sc(N2N=C(C)/C(=C\c3ccc(OCC(=O)OC)cc3)C2=O)nc1C	-3.19% (inactive)	0.316%		
COc1ccc(NS(=O)(=O)c2cc(NC(=O)Cc3c(F)cccc3Cl)ccc2OC)cc1	6.88% (inactive)	-6.83%		
N#Cc1cccc(NC(=O)COc2ccc(-n3ccnc3)cc2)c1	14.6% (inactive)	-13.2%		
CCc1ccccc1NC(=O)CN(c1ccc(OC)cc1OC)S(=O)(=O)c1ccccc1		-14.4%	2.91 µM (active)	
O=C(/C=C/c1cccs1)Nc1nc(-c2ccccc2)cs1				inactive
CCN(CC)C(=O)C(Oc1ccc(S(=O)(=O)N2CCCC2)cc1[N+](=O)[O-])c1ccccc1 (stereo not drawn)	-2.31% (inactive)	3.42%		
CN(Cc1cccc(Cl)c1)C(=O)C1CSC2(C)CCC(=O)N12 (stereo not drawn)	-14.7% (inactive)	2.85%		
CCc1nc(C)cn1S(=O)(=O)c1ccc([N+](=O)[O-])cc1	-3.24% (inactive)	7.81%		
COc1ccc(CNC(=O)C/C(C)=N/NC(=O)C23CC4CC(CC(C4)C2)C3)cc1	3.76% (inactive)	9.74%		
CCOC(=O)C1=C(COC(=O)CCC(=O)c2ccc(C)cc2)NC(=O)NC1C (stereo not drawn)	16.2% (inactive)	25.4%		
N#CCCNC(=O)Cn1c(COc2ccc(Cl)cc2)nc2ccccc21	15% (inactive)	6.47%		
CC(C)(C)NC(=O)C1CCC(CNS(=O)(=O)c2cccc3nsnc23)CC1 (stereo not drawn)			18.4 µM (active)	
O=S(=O)(c1ccccc1)N1N=C(c2ccc(Br)cc2)CC1c1ccco1 (stereo not drawn)		13.4%	16.4 µM (active)	
COc1ccc(C(C)=O)cc1CN1C(=O)NC2(CCCCCCC2)C1=O	2.83% (inactive)	6.34%		
CN(C)S(=O)(=O)Nc1cc(F)cc(F)c1	-32.6% (inactive)	-8.31%		
COc1ccc(S(=O)(=O)Nc2ccc(NC(C)=O)cc2)cc1	13.9% (inactive)	29.3%		
O=C(O)CC(C(=O)Nc1ccc(Cl)cc1Cl)C1CCCO1 (stereo not drawn)	9.88% (inactive)	5.73%		
CCC(=O)Nc1nc(C)c(-c2csc(Nc3cccc(O)c3)n2)s1		-27%	29.1 µM (active)	
CN1CCN(CCC(=O)Nc2ccc(F)c(F)c2)CC1	-5.86% (inactive)	-0.365%		
O=C(CC(=O)N/N=C/c1ccc(Cl)cc1Cl)NCc1ccccc1	28.5% (inactive)	-3.68%		
CCCSc1nnc(CNS(=O)(=O)c2ccc(C)cc2)n1C	2.69% (inactive)	-0.463%		
O=C(/C=C/c1cccc([N+](=O)[O-])c1)Nc1ccc(NC(=O)c2cccs2)cc1	5.47% (inactive)	5.37%		

Compound	lipid storage change, negative = inhibition	cell number change	Potency	outcome
Cc1ccccc1C1C(=O)c2ccccc2C1=O		14.4%	20.6 µM (active)	
COc1ccc(CC(=O)Nc2ccc(/C(C)=N\NC(=O)c3ccc(Br)o3)cc2)cc1	-18.3% (inactive)	2.49%		
Cc1cccc(NC(=O)c2cccc(N3C(=O)CCC3=O)c2)c1	7.07% (inactive)	-21.8%		
O=C(C1=C(O)C(=O)N(c2ncccn2)C1c1ccc(Cl)cc1)c1ccco1 (stereo not drawn)	-11.9% (inactive)	8.73%		
COc1ccc(NC(=O)COC(=O)c2c3c(nc4ccccc24)CCCC3)cc1	-1.44% (inactive)	-10.5%		
COC(=O)c1cc(NC(=O)CN2CCN(C(C)=O)CC2)cc(C(=O)OC)c1	-5.4% (inactive)	15.4%		
CCn1cc(CNC(=O)c2ccc(OC3CCN(Cc4ccccn4)CC3)cc2)cn1		-18.8%	3.66 µM (active)	
CSc1nnc(-c2ccccc2)n1N	3.24% (inactive)	9.66%		
COc1ccc(CCNC(=O)C2CCN(S(=O)(=O)c3cnc[nH]3)CC2)cc1OC	24.8% (inactive)	4.12%		
Cc1nc2cc(C(=O)OCC(=O)Nc3cccc(Cl)c3)ccc2n1-c1ccccc1	9.16% (inactive)	16.2%		
Cc1cc(=O)oc2cc(Oc3ncccc3[N+](=O)[O-])ccc12	-0.796% (inactive)	13.9%		
O=S(=O)(NCC(c1ccco1)N1CCN(c2ccccc2F)CC1)c1ccc2c(c1)OCCO2 (stereo not drawn)			23.1 µM (active)	
C/C(CC(=O)Nc1cccc(Cl)c1C)=N\NC(=O)Cc1csc(N)n1	-3.2% (inactive)	22%		
CCOC(=O)c1cc(-c2ccccc2)nn1Cc1cc(CC)no1	3.3% (inactive)	-20.2%		
Cc1ccccc1CCNC(=O)C1CCCN(c2cnccn2)C1 (stereo not drawn)		-4.78%		inactive
CCOC(=O)N1CCN(c2ncc(C(F)(F)F)cc2Cl)CC1	28.3% (inactive)	23.9%		
O=C1NC2(CCCCCC2)C(=O)N1Cc1ccc(Br)cc1	23% (inactive)	-22.7%		
Cc1ccc(NNC(N)=S)cc1Cl	10.3% (inactive)	18.1%		
O=C(Cc1cccs1)N(Cc1ccco1)C1(C(=O)NC2CCCC2)CCCCC1		-17%	3.66 µM (active)	
COC(=O)c1sccc1NC(=O)CC1C(=O)NCCN1C(=O)Nc1cc(Cl)ccc1OC (stereo not drawn)	8.74% (inactive)	13.4%		
CCC(=O)N/N=C/c1ccc(-c2ccc([N+](=O)[O-])cc2)o1	20.1% (inactive)	3.62%		
C[C@H](NC(=O)c1nc[nH]c1C(=O)N[C@@H](Cc1ccccc1)C(=O)OCc1ccccc1)c1ccccc1				inactive
COc1cc(NC(=O)c2ccc(Br)cc2)c(OC)cc1NC(=O)c1ccccc1		-19.9%	18.4 µM (active)	
